The values below come from PubChem BioAssay (Tox21).

Structures are written as SMILES. Values without a mark were called inactive. Records with an inconclusive call do not appear. Activity calls are given as the source filed them. Unless noted, calls follow the shape of the dose curve; as a rule, active = well fitted curve in the direction sought with a large enough effect in the repeat runs; inconclusive = weak or mixed curves; inactive = no such curve, though single readings can be large; an effect the other way counts as inactive or inconclusive.

Test [1] is described as follows: qHTS RealTime-Glo MT Cell Viability Assay in HEK293 cells - 8 hour (AID 1224887). Also: top concentration of the series differs between compounds; nearly all actives have a fitted effect of over 50% in size. A digest of the protocol:
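HEK293 + NanoLuc + prosubstrate, 600 cells/well; 5 h, 37 C/5% CO2; compound 23 nL in DMSO by pintool; 37 C; luminescence read at 0, 8, 16, 24, 32 and 40 h time points.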

Test [2] is described as follows: A CellTox Green Cytotoxicity Assay to monitor cytotoxicity in HEK293 cells - 16 hour (AID 1224888). Also: nearly all actives have a fitted effect of over 35% in size. A digest of the protocol:
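Tox21 screen in HEK293: membrane-impermeant cyanine dye fluoresces on binding dead-cell DNA; compound pinned 5 h post-seeding, plates held at 37 C, signal read repeatedly through 40 h.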

Test [3] can be described thus: qHTS RealTime-Glo MT Cell Viability Assay in HepG2 cells - 0 hour (AID 1224889). Also: nearly all actives have a fitted effect of over 50% in size. A digest of the protocol: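 Compound treatment began 5 h after plating HepG2 cells (600/well) with NanoLuc luciferase and prosubstrate. Plates stayed at 37 C for 40 h; luminescence was captured at six time points, 0 h through 40 h.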
Test [4] can be described thus: A CellTox Green Cytotoxicity Assay to monitor cytotoxicity in HepG2 cells - 8 hour (AID 1224890). Also: nearly all actives have a fitted effect of over 45% in size. A digest of the protocol:
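Measurements at 0, 8, 16, 24, 32 and 40 h of treatment captured CellTox Green fluorescence in HepG2 cells that had been co-plated with reagent and preincubated 5 h at 37 C/5% CO2.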

Test [5] can be described thus: qHTS assay to identify small molecule antagonists of the estrogen receptor alpha (ER-alpha) signaling pathway using the BG1 cell line in the presence of 0.1 nM 17-beta-estradiol - cell viability counter screen (AID 1259241). Also: nearly all actives have a fitted effect of over 40% in size. A digest of the protocol: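 Cells were plated and left 24 hr, compounds in DMSO were pinned in, 17beta-estradiol was added to 0.1 nM final, and after 22 hr CellTiter-Fluor reagent was added for 30 min before fluorescence was read.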

The nature of test [6]: qHTS assay to identify small molecule antagonists of the androgen receptor (AR) signaling pathway using the MDA cell line in the presence of 0.5 nM R1881 - cell viability counter screen (AID 1259242). Also: nearly all actives have a fitted effect of over 45% in size. A digest of the protocol:
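Concentration-response screen of compounds for toxicity in MDA-kb2 reporter cells: 16 hr at 37C with 0.5 nM R1881, endpoint live-cell protease fluorescence measured in the reporter wells.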

The target in test [7] is Estrogen receptor (Homo sapiens) (UniProt P03372). As to the kind of experiment: qHTS assay to identify small molecule antagonists of the estrogen receptor alpha (ER-alpha) signaling pathway using the BG1 cell line in the presence of 0.1 nM 17-beta-estradiol (AID 1259244). Also: nearly all actives have a fitted effect of over 50% in size. A digest of the protocol: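 Compounds were tested against 0.1 nM (final) 17beta-estradiol in VM7Luc4E2 cells, which express full-length ER-alpha and an ERE-luciferase reporter; luminescence was recorded following 22 h exposure.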
Sequence of Estrogen receptor (Homo sapiens) (P03372 whole entry, looked up): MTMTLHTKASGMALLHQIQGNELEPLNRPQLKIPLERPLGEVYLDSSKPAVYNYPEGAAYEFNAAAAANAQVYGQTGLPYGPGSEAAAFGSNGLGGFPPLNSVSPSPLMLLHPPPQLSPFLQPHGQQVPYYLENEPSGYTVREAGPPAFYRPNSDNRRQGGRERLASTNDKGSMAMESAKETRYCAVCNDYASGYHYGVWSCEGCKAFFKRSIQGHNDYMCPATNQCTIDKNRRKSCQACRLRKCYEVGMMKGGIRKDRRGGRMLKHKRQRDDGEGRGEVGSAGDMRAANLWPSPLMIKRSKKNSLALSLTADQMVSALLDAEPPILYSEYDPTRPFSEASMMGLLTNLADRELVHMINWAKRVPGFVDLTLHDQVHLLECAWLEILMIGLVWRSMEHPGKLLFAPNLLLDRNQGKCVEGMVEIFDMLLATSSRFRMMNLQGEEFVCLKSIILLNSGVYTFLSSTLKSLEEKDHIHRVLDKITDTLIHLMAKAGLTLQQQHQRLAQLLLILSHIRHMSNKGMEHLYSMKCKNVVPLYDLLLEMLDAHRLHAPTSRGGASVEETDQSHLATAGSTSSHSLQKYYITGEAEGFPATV

The nature of test [8]: qHTS assay to identify small molecule HDAC inhibitors (AID 1259364).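 Also: wild-type HCT-116 cells with endogenous class I/II HDAC activity; top concentration of the series differs between compounds; nearly all actives have a fitted effect of over 45% in size.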 A digest of the protocol: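 Screening used wild-type human colon HCT-116 cells incubated overnight, dosed with compounds for 2 hours, and assayed with a homogeneous luminogenic HDAC I/II reagent for 30 minutes at room temperature.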
Test [9] can be described thus: qHTS assay to identify small molecule HDAC inhibitors - cell viability counter screen (AID 1259365). Also: series mostly up to about 92 µM; nearly all actives have a fitted effect of over 50% in size. A digest of the protocol: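 Counter screen in wild-type HCT-116 cells: compounds dissolved in DMSO are pin-transferred onto overnight-plated cells and left 2hr at 37C. ATP-based CellTiter-Glo luminescence then measures viable cells.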
Test [10] in a line: qHTS assay to identify small molecule agonists of the sonic hedgehog signaling (Shh) pathway - cell viability counter screen (AID 1259366). Also: nearly all actives have a fitted effect of over 50% in size. Also: potency is read from the fitted curve at half-maximal effect. A digest of the protocol: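 Cells are plated at 2,000 per well and left 4hr at 37C, 5% CO2 before compound addition. After 23hr of treatment, CellTiter-Fluor reagent is added for 1hr at 37C and fluorescence is measured.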
The nature of test [11]: qHTS assay to identify small molecule antagonists of the sonic hedgehog signaling (Shh) pathway - cell viability counter screen (AID 1259367). Also: nearly all actives have a fitted effect of over 55% in size. Also: potency is read from the fitted curve at half-maximal effect. A digest of the protocol: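 Tox21 library chemicals were tested on a Gli1-Luc NIH/3T3 clone (2,000 cells/well) stimulated by conditioned medium; viability was quantified as fluorescence from CellTiter-Fluor reagent added at 23 hr.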

Test [12] is described as follows: qHTS assay to identify small molecule agonists of the sonic hedgehog signaling (Shh) pathway (AID 1259368; calls by dose curve;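 also: NIH/3T3-derived 3T3Gli1-Luc cells carrying a stable Gli1-driven firefly luciferase reporter; series mostly up to about 92 µM; nearly all actives have a fitted effect of over 15% in size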). A digest of the protocol: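 Hedgehog pathway agonism scored by increased firefly luciferase luminescence in 3T3Gli1-Luc cells treated 24 hr at 37 C; detection used a 30 min room-temperature reagent incubation.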
Test [13] can be described thus: qHTS assay to identify small molecule antagonists of the sonic hedgehog signaling (Shh) pathway (AID 1259369; calls by dose curve; also: nearly all actives have a fitted effect of over 45% in size; also: potency is read from the fitted curve at half-maximal effect). A digest of the protocol:
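NIH/3T3 stable Gli1-Luc clone, 2,000 cells/well, 4hr settle; cpd + conditioned medium 24hr; Luc reagent 30min RT; luminescence.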

The target of test [14] is Estrogen receptor beta (Homo sapiens) (UniProt Q92731). In words: qHTS assay to identify small molecule agonists of the estrogen receptor beta (ER-beta) signaling pathway (AID 1259377; active = well fitted activation curve with a large enough effect in the signal ratio in the repeat runs, not every such curve was filed as active; the % refers to the signal ratio). A digest of the protocol:
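Agonist mode cell assay in GripTite HEK293T cells expressing an ER-beta fusion that drives beta-lactamase from an Upstream Activator Sequence; 16 hr compound exposure at 37C, then 2 h LiveBLAzer B/G FRET substrate at room temperature, fluorescence read-out.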

For test [15] the target is unchanged. As to the kind of experiment: qHTS assay to identify small molecule antagonists of the estrogen receptor beta (ER-beta) signaling pathway (AID 1259378; active = well fitted inhibition curve with a large enough effect in the signal ratio in the repeat runs, not every such curve was filed as active; the % refers to the signal ratio). A digest of the protocol: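 ER-beta-UAS-bla HEK293T cells in 2% charcoal-stripped FBS medium treated with compound plus 1nM final 17-beta-estradiol for 16 hr at 37C. Beta-lactamase reporter read by FRET substrate fluorescence after 2 hours at room temperature.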

The nature of test [16]: qHTS assay to identify small molecule agonists of the androgen receptor (AR) signaling pathway in the presence of an antagonist - cell viability counter screen (AID 1259379).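 Also: MDA-kb2 human breast cancer cells carrying an MMTV luciferase reporter; series mostly up to about 92 µM; nearly all actives have a fitted effect of over 25% in size.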 A digest of the protocol:
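MDA-kb2 viability measured by CellTiter-Fluor fluorescence in the same wells as the luciferase signal; nilutamide 3.0uM final; 15-point compound titration; 16 hr at 37C.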

Test [17] addresses Androgen receptor (Homo sapiens) (UniProt P10275). As to the kind of experiment: qHTS assay to identify small molecule antagonists of the androgen receptor (AR) signaling pathway using the MDA cell line in the presence of 0.5 nM R1881 (AID 1259243). Also: nearly all actives have a fitted effect of over 50% in size. Also: potency is read from the fitted curve at half-maximal effect. A digest of the protocol: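 With R1881 held at 0.5 nM (final), compound effects on MMTV-luciferase expression in MDA-kb2 cells were scored by luminescence after a 16 hr, 37C incubation.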

For test [18] the target is unchanged. As to the kind of experiment: qHTS assay to identify small molecule agonists of the androgen receptor (AR) signaling pathway in the presence of an antagonist (AID 1259381; calls by dose curve; also: nearly all actives have a fitted effect of over 15% in size). A digest of the protocol:
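Luminescent ONE-Glo read, 30min at room temperature, follows 16hr compound exposure (15 concentrations) of MDA-kb2 cells at 37C, 0% CO2, with nilutamide added at 3.0uM final.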

A short description of test [19]: qHTS assay to identify small molecule agonists of the estrogen receptor beta (ER-beta) signaling pathway - cell viability counter screen (AID 1259380). Also: nearly all actives have a fitted effect of over 30% in size. A digest of the protocol: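 Measured: luminescence from CellTiter-Glo after 30 min at room temperature, added to wells already read for the LiveBLAzer FRET reporter (2 hr substrate); ER-beta-UAS-bla HEK293T cells had 16 hr compound treatment at 37C, 5% CO2.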

Test [20] in a line: qHTS assay to identify small molecule phospholipidosis (PLD) inducers (AID 1259344; active = well fitted curve in the direction sought with a large enough effect; an effect the other way counts as inactive or inconclusive). A digest of the protocol:
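Image-based: LipidTOX Red pit count/intensity per well and per cell; HepG2, 24 h compound at 37 C, PFA fixation, Hoechst counterstain.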
% is scaled to controls: 0 for no effect and ±100 for the full control effect.

Sequence of Estrogen receptor beta (Homo sapiens) (Q92731 whole entry, looked up, the tested form may be a part): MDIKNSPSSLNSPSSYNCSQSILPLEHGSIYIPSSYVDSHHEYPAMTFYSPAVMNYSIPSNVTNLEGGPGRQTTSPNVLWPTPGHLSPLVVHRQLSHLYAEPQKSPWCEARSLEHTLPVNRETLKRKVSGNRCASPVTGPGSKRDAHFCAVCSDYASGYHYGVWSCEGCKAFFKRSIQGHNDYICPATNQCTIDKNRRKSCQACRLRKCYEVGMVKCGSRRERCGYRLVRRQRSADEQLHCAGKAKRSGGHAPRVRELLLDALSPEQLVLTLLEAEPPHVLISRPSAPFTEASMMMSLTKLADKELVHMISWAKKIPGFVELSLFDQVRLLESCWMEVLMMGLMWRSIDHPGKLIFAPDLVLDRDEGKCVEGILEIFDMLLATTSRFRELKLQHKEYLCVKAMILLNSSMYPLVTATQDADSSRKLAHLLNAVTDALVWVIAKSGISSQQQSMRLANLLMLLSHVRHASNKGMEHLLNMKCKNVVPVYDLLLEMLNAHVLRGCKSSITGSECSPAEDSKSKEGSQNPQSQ
Sequence of Androgen receptor (Homo sapiens) (P10275 whole entry, looked up): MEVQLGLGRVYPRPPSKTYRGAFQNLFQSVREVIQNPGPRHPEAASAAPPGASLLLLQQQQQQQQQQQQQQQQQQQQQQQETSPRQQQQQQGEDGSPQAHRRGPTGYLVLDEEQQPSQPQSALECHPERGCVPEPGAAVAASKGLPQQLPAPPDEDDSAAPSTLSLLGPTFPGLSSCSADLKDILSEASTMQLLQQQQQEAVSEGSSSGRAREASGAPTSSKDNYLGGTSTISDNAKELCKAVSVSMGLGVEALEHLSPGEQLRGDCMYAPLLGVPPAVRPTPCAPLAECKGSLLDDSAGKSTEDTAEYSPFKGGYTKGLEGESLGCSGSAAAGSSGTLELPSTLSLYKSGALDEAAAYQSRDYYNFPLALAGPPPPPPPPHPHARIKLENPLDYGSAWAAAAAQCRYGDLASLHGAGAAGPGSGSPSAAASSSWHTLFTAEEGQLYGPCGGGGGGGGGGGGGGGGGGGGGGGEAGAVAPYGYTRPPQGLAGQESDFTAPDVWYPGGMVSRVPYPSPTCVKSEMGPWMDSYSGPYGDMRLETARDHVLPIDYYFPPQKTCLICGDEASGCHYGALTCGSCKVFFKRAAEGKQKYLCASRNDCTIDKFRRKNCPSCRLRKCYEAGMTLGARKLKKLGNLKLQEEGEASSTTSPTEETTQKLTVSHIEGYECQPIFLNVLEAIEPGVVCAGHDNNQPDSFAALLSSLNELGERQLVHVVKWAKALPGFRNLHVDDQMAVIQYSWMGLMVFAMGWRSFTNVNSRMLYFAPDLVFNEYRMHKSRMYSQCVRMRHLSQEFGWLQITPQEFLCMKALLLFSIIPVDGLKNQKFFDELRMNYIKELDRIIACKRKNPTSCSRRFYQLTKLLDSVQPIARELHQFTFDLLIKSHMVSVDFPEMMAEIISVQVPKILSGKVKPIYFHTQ

Consider `Cn1ccnc1`, for which the Potency result in test [1], in [2], in [3], in test [4], in test [5] and in test [6] was “inactive” in each case. Further, the Potency entry in test [7], in test [8], in [9], in test [10], in test [11] and in test [12] was “inactive” in each case. In addition, the Potency result in [13], in test [15] and in [16] was “inactive” in each case. Moreover, the outcome in [14] was inactive.

Regarding `CN1CC[C@H](c2c(O)cc(O)c3c(=O)cc(-c4ccccc4Cl)oc23)[C@H](O)C1`, the Potency entry in test [1], in [2], in [3], in test [4], in test [5] and in [6] was “inactive” each time. Further, the Potency entry in test [8], in test [9], in test [12], in [16] and in test [18] was “inactive” throughout. Besides, the Potency in test [17] was 94.4 nM (active); in [10] it was 376 nM (active); in test [11] it was 298 nM (active); in [13], 47.3 nM (active). Moreover, in test [14], the result was inactive.

For `CCOC(=O)OC(=O)OCC`, the Potency result in test [1], in test [2], in test [3], in test [4], in test [5] and in [6] was “inactive” throughout. Further, the Potency entry in test [17], in [7], in test [8], in test [10], in [11] and in test [12] was “inactive” in each case. Moreover, the Potency entry in [13], in test [15], in [16], in test [19] and in test [18] was “inactive” in each case.

Regarding `COc1cc(C(C)C)ccc1C`, the activity change, negative = cytotoxicity is 1.54% [at 15.8 µM] in test [1], -5.12% [at 15.8 µM] in test [3], -2.73% [at 19 µM] in test [5] and 2.27% [at 19 µM] in test [19]. Further, the activity change is -2.08% [at 15.8 µM, hits give high values] in [2] and 1.1% [at 18.9 µM, hits give high values] in test [12]. The cytotoxicity increase in [4] was -11.9% [at 15.8 µM]. In addition, the viability change, negative = cytotoxic in [6] is 0.996% [at 19 µM]; in test [10] it was 0.547% [at 19 µM]; in test [11], 0.176% [at 19 µM]. For the same compound, the activity, negative = inhibition was -0.285% [at 19 µM] in [17] and -9.09% [at 19 µM] in test [15]. The activity change, negative = inhibition in test [8] was 3.05% [at 19 µM]; in test [13], -24.4% [at 19 µM]. Moreover, the activation in [18] is 0.232% [at 19 µM].

With `CCCCCCCCCCCCCCCCC(C(=O)O)C(O)(CC(=O)O)C(=O)O` (stereo not given), the Potency entry in [1], in [2], in [3], in test [4], in test [5] and in [6] was “inactive” throughout. Also, the Potency entry in [17], in test [7], in test [20], in [8], in [9] and in test [10] was “inactive” in each case. The Potency result in test [11], in test [12], in test [13], in test [15], in [16] and in test [18] was “inactive” throughout. Also, in test [14], the compound was classed as inactive.

As for `CCC(=O)OC/C=C(\C)CCC=C(C)C`, the Potency result in test [1], in test [2], in [3], in test [4], in test [5] and in [6] was “inactive” throughout. Further, the Potency result in test [17], in test [7], in test [8], in [9], in [10] and in test [11] was “inactive” throughout. Further, the Potency result in test [12], in test [13], in test [16], in test [19] and in test [18] was “inactive” in each case.
